Nine compounds from PubChem BioAssay (NCI) can be followed below.

Assay in all cases: NCI-60 one-dose screen, 48 h (100 = growth as untreated, 0 = no growth, -100 = all killed)
Holding throughout (conditions): 10 µM unless noted

The subject of experiment [1] is RPMI-8226 leukemia.
For experiment [2], the system named is OVCAR-8 ovarian.
Experiment [3] deals with OVCAR-5 ovarian.
Experiment [4] concerns OVCAR-4 ovarian.
The test system of experiment [5] is SK-OV-3 ovarian.
Experiment [6] relates to IGROV1 ovarian.
Experiment [7] concerns OVCAR-3 ovarian.
Experiment [8] relates to HS 578T breast.
Experiment [9] deals with NCI/ADR-RES ovarian.
Experiment [10] deals with T-47D breast.
For experiment [11], the system named is BT-549 breast.
Experiment [12] relates to MDA-MB-435 melanoma.
The subject of experiment [13] is SW-620 colon.
The test system of experiment [14] is MCF7 breast.
The subject of experiment [15] is HCT-116 colon.
The test system of experiment [16] is HCC-2998 colon.
For experiment [17], the system named is KM12 colon.
The test system of experiment [18] is MDA-MB-468 breast.
Experiment [19] has as its system SR leukemia.

This is part of a sample that, as a whole, favours compounds with a hit. Of some 83,000 tested, about 20% had one in any assay.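 48-hour exposure, single concentration, 96-well plates; percent growth endpoint where 0 means no net growth. Active: below 10.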 Unmarked numbers belong to inactive results. The source made the active and inactive calls.

On to `O=C(/C=C/c1ccc(O)c(O)c1)NC1CCOC1O` (stereo not drawn), for which the growth in experiment [1] is 97.4%; in experiment [2] it was 95.7%; in experiment [3], 114%; in experiment [4] it was 108%; in experiment [5] it was 94.8%; in experiment [6], 111%. For the same compound, the growth in experiment [7] is 103%; in experiment [8], 89.1%; in [9], 105%; in experiment [10] it was 92.8%; in experiment [11], 108%; in experiment [12], 101%. Further, the growth in experiment [13] was 109%; in experiment [14], 90.7%; in experiment [15], 103%; in [16], 99.2%; in experiment [17] it was 102%; in [18], 109%.

Consider `COc1cccc(COc2ccc(NC(=O)Nc3ccc(Cl)c(C(F)(F)F)c3)cc2)c1`, for which the growth was 13.5% in experiment [1]; 31.9% in [2]; 69.8% in [3]; 45.2% in [4]; 35.6% in experiment [5]; 25.8% in [6]. Also, the growth in [7] is 27.6%; in [8] it was 26.7%; in experiment [9], 47.1%; in [10], 19.5%; in experiment [11] it was 37.9%; in experiment [12] it was 58.9%. Moreover, the growth in [13] is 49.3%; in [14] it was 24.3%; in experiment [15], 18.8%; in [16], 46.8%; in experiment [17], 6.06% (active); in experiment [18], 2.67% (active).

For `CSc1ccccc1NC(=O)c1ccc2nn(/C(C#N)=C/c3ccccn3)nc2c1`, the growth in experiment [19] is 1.1% (active); in experiment [1] it was -41.9% (active); in experiment [2], -3.76% (active); in experiment [4], -55.6% (active); in experiment [5], 42.9%; in experiment [6] it was -67.9% (active). For the same compound, the growth was -87.8% (active) in experiment [7]; 2.48% (active) in [9]; -78.4% (active) in experiment [10]; -98.4% (active) in experiment [11]; -18.2% (active) in [12]; -82.4% (active) in experiment [14]. Besides, the growth in experiment [15] is -97.4% (active); in experiment [16] it was -94.5% (active); in experiment [17], -44.9% (active); in experiment [18], -84.2% (active).

As to `COc1cc2c(c(OC)c1OC)C(=O)CC(c1cccc(NC(=O)c3cc([N+](=O)[O-])ccc3Cl)c1)O2` (stereo not drawn), the growth was 30.3% in experiment [1]; -11.6% (active) in [2]; 67.2% in [3]; 57.2% in experiment [4]; 57.1% in [5]; 12.5% in experiment [6]. The growth in experiment [7] was 16%; in [8], 15.1%; in experiment [9] it was 15%; in [10], 23.6%; in experiment [11] it was -11% (active); in experiment [12], 28.5%. Also, the growth in [13] was -6.32% (active); in experiment [14], 11.7%; in experiment [15], -66.1% (active); in experiment [16], 33%; in experiment [17] it was -54.7% (active); in experiment [18], -13.7% (active).

As for `COc1cc(OC)c2c3nc4cc(C)c(C)cc4nc3n(CCN(C)C)c2c1`, the growth in experiment [19] is 0.994% (active); in experiment [2], -0.293% (active); in [3], 73.1%; in experiment [4], 63.3%; in experiment [5] it was 103%; in experiment [6] it was 55.5%. Besides, the growth was 97.7% in [7]; 84.2% in experiment [8]; 3.26% (active) in [9]; 60.7% in [10]; 78.9% in [11]; 87.8% in experiment [12]. Moreover, the growth was 35.3% in experiment [13]; -17.2% (active) in [14]; 39.5% in [15]; 77.1% in experiment [16]; 84.7% in experiment [17]; 65.6% in experiment [18].

`COc1cc(NC(=O)c2cccc(C3CCc4c(cc(OC)c(OC)c4OC)O3)c2)cc(OC)c1OC` (stereo not drawn): the growth was 16.2% in experiment [1]; 5.15% (active) in [2]; 51.4% in [3]; 31.6% in [4]; 32.4% in [5]; 13.8% in [6]. For the same compound, the growth is 7.51% (active) in experiment [7]; -8.84% (active) in experiment [8]; 16.9% in experiment [9]; 14.5% in [10]; -6.89% (active) in experiment [11]; 2.46% (active) in experiment [12]. In addition, the growth is 46.1% in experiment [13]; 3.71% (active) in [14]; 8.03% (active) in [15]; 64.8% in [16]; 0.726% (active) in experiment [17]; 29.3% in experiment [18].

Take `Cc1cc2nc3c([nH]c2cc1C)c1ccc(=O)cc1n3CCN(C)C`: the growth was 3.01% (active) in experiment [19]; 34% in experiment [2]; 39.8% in [3]; 46.9% in experiment [4]; 63.7% in experiment [5]; 28.2% in [6]. The growth in experiment [7] was 67.3%; in experiment [8], 81.3%; in [9], 33.6%; in experiment [10], 60%; in [11] it was 65.5%; in [12], 45%. Moreover, the growth in experiment [13] was 22.6%; in experiment [14], 12%; in experiment [15] it was 14.4%; in experiment [16], 26.8%; in [17], 43.4%; in experiment [18], 43%.

Consider `CC(=O)Oc1ccccc1C(=O)[Se]C(=NC1CCCCC1)NC1CCCCC1`, for which the growth is -15.7% (active) in experiment [19]; 4.77% (active) in [1]; -81.8% (active) in [2]; -85.9% (active) in [4]; -99.1% (active) in experiment [5]; -94% (active) in experiment [6]. Besides, the growth in [7] was -71.6% (active); in [9], -63.3% (active); in experiment [10] it was -43.3% (active); in experiment [11] it was -91.7% (active); in [12], -77.2% (active); in experiment [14], -82.1% (active). Further, the growth in experiment [15] is -69.9% (active); in [16] it was -92.6% (active); in experiment [17] it was -67.8% (active); in [18], -77.8% (active).

For `COCOc1cc2c(=O)c(C)c(C(=O)N[C@@H](Cc3ccccc3)C(O)C(=O)NCc3ccccc3)oc2cc1OC` (stereo partly drawn), the growth was 67.3% in experiment [1]; 2.29% (active) in experiment [2]; 92.5% in experiment [3]; 28.2% in experiment [4]; 22.8% in experiment [5]; 57.6% in [6]. In addition, the growth is 65.4% in [7]; 9.01% (active) in [8]; 88% in experiment [9]; 40.7% in [10]; -35.5% (active) in [11]; 11.2% in experiment [12]. The growth in experiment [13] is 31.1%; in [14], 17.3%; in experiment [15], -10.4% (active); in experiment [16], 57.3%; in experiment [17] it was -32.6% (active); in experiment [18], 13.9%.
